Experimental data as given in publication PMC7862700, “An all-to-all approach to the identification of sequence-specific readers for epigenetic DNA modifications on cytosine”.

How the values were obtained:
Experiment in all cases: DAPPL (digital affinity profiling via proximity ligation, sequencing); 10 mM Tris-HCl pH 7.5, 50 mM NaCl, 1 mM DTT, 4% glycerol, room temperature, 30 min; GST-TFs on glutathione beads, 16-mer random dsDNA library, 0.1% formaldehyde crosslink after washing; high values mean tight binding
[1] = molecular target: T1, FLI1 (Homo sapiens, UniProt Q01543 1-452); settings: protein: recombinant; tags: N-terminal GST; dsDNA, one strand shown
T1 sequence: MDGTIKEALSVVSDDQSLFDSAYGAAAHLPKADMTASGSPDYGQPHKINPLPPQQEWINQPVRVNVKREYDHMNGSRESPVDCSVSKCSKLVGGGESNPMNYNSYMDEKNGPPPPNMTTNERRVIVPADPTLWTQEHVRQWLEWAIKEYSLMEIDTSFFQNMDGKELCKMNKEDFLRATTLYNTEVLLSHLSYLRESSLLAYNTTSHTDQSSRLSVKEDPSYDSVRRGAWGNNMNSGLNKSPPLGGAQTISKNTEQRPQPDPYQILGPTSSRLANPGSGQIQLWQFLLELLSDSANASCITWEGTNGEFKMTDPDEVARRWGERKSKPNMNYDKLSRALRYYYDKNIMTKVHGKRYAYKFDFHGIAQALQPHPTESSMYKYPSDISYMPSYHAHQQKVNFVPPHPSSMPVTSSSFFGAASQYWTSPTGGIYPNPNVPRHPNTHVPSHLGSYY
Outline: (§1)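 Human transcription factors fused to GST were expressed in yeast, captured on glutathione beads, given DNA barcodes and pooled with a GST-only negative control. Pools were incubated with 200 nmole of a 16-mer random double-stranded DNA library in Tris/NaCl/DTT/glycerol buffer at room temperature for 30 min. They were then washed, crosslinked with 0.1% formaldehyde, proximity-ligated (BsaI/T4 ligase, 1 h, 37 °C), PCR-amplified and sequenced on an Illumina NextSeq500. Binding signal is each 6-mer's read frequency for a factor divided by its frequency for the GST control.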

[2] = molecular target: T2, ELK1 (Homo sapiens, UniProt P19419 1-428); settings: protein: recombinant; tags: N-terminal GST; dsDNA, one strand shown
T2 sequence: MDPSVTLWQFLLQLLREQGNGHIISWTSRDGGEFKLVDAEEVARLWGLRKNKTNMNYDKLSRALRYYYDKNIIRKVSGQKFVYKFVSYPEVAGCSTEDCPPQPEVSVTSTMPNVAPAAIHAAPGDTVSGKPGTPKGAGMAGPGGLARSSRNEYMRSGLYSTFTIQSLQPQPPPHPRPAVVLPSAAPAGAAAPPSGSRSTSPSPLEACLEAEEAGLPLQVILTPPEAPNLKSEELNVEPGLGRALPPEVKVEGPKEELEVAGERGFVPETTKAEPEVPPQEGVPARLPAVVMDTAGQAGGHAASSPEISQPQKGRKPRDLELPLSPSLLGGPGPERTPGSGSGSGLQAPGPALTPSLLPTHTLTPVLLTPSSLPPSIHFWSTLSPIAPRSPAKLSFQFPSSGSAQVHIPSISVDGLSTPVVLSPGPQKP
Outline: as §1

[3] = molecular target: T3, GABPA (Homo sapiens, UniProt Q06546 1-454); settings: protein: recombinant; tags: N-terminal GST; dsDNA, one strand shown
T3 sequence: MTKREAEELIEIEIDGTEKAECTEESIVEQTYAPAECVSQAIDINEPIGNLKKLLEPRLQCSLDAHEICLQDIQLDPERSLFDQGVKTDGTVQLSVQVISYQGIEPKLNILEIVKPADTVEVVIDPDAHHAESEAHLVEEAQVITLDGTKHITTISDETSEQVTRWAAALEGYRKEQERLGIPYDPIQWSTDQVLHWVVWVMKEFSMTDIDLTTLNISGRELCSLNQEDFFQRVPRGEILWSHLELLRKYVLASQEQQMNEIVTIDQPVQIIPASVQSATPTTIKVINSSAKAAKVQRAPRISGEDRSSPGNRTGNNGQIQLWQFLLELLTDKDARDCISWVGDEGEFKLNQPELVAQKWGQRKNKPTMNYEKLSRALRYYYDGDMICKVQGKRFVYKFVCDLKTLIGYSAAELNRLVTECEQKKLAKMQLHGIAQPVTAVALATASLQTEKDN
Outline: as §1

[4] = molecular target: T4, ERG (Homo sapiens, UniProt P11308 1-479); settings: protein: recombinant; tags: N-terminal GST; dsDNA, one strand shown
T4 sequence: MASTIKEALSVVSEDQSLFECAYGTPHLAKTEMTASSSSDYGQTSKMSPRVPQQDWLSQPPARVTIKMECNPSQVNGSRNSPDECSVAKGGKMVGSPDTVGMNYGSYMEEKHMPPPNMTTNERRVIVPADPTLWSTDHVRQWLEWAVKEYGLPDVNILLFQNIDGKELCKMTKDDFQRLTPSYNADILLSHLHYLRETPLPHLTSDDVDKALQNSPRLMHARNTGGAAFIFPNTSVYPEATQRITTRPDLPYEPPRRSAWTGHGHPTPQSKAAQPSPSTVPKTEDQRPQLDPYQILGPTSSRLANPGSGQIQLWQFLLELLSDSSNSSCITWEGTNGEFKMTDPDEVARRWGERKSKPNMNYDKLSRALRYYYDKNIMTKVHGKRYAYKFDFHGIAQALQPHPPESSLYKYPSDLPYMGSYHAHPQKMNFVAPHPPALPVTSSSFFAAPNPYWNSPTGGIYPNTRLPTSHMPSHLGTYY
Outline: as §1

[5] = molecular target: ELF1 (Homo sapiens, UniProt P32519 1-619); settings: protein: recombinant; tags: N-terminal GST; dsDNA, one strand shown
Sequence of ELF1 (P32519 whole entry): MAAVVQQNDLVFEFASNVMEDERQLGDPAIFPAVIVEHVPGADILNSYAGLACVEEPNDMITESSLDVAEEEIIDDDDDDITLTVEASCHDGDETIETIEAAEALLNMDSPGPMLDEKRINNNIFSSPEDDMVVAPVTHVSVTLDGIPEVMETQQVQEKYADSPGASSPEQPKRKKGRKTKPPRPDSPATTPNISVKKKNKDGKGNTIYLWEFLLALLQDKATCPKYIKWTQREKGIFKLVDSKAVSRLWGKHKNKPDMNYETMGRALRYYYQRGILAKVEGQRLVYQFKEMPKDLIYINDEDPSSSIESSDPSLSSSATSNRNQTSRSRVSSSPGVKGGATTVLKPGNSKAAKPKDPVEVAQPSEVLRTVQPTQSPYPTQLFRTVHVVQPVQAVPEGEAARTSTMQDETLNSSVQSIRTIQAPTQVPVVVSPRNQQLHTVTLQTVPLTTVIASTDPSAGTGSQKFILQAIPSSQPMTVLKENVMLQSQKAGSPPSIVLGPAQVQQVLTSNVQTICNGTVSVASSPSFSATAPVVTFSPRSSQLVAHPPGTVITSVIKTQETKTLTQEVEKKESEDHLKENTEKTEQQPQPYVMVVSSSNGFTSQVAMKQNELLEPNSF
Outline: as §1

[6] = molecular target: T5, EHF (Homo sapiens, UniProt Q9NZC4 1-300); settings: protein: recombinant; tags: N-terminal GST; dsDNA, one strand shown
T5 sequence: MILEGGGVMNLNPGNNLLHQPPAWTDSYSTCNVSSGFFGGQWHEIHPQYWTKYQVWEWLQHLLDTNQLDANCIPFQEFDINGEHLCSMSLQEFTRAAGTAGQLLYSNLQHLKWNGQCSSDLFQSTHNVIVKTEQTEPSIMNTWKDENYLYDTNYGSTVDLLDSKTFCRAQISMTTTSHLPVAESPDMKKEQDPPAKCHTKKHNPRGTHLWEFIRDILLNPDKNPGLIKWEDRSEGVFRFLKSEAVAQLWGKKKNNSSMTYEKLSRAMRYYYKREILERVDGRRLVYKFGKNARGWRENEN
Outline: as §1

[7] = molecular target: SPI1 (Homo sapiens, UniProt P17947 1-270); settings: protein: recombinant; tags: N-terminal GST; dsDNA, one strand shown
Outline: as §1

[8] = molecular target: SPIB (Homo sapiens, UniProt Q01892 1-262); settings: protein: recombinant; tags: N-terminal GST; dsDNA, one strand shown
Sequence of SPIB (Q01892 whole entry): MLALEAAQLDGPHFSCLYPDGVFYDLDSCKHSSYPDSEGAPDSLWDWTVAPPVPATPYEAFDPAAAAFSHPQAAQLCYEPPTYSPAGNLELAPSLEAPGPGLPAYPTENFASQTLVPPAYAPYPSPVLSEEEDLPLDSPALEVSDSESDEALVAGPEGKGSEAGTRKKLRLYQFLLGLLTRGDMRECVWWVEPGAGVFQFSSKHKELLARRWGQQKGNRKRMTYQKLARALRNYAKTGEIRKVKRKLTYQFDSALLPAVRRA
Outline: as §1

[9] = molecular target: T6, ELK3 (Homo sapiens, UniProt P41970 1-407); settings: protein: recombinant; tags: N-terminal GST; dsDNA, one strand shown
T6 sequence: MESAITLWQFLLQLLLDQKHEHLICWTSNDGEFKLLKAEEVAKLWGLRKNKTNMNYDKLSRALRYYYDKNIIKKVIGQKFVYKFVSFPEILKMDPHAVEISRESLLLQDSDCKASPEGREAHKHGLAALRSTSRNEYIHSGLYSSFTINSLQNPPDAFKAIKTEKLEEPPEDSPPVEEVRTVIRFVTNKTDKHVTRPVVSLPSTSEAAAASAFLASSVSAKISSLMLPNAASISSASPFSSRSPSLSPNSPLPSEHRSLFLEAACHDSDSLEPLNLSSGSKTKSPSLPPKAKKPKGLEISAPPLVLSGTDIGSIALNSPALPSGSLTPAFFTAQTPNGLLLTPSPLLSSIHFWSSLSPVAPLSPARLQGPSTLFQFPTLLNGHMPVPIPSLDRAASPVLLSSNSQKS
Outline: as §1

[10] = molecular target: T7, FEV (Homo sapiens, UniProt Q99581 1-238); settings: protein: recombinant; tags: N-terminal GST; dsDNA, one strand shown
T7 sequence: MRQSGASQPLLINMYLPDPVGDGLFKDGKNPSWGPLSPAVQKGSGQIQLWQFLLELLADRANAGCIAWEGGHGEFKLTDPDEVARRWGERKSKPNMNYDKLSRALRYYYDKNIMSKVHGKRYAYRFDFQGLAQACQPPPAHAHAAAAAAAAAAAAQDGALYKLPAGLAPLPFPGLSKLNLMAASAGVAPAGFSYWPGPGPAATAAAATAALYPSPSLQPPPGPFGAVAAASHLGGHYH
Outline: as §1

[11] = molecular target: ETV5 (Homo sapiens, UniProt P41161 1-510); settings: protein: recombinant; tags: N-terminal GST; dsDNA, one strand shown
Sequence of ETV5 (P41161 whole entry): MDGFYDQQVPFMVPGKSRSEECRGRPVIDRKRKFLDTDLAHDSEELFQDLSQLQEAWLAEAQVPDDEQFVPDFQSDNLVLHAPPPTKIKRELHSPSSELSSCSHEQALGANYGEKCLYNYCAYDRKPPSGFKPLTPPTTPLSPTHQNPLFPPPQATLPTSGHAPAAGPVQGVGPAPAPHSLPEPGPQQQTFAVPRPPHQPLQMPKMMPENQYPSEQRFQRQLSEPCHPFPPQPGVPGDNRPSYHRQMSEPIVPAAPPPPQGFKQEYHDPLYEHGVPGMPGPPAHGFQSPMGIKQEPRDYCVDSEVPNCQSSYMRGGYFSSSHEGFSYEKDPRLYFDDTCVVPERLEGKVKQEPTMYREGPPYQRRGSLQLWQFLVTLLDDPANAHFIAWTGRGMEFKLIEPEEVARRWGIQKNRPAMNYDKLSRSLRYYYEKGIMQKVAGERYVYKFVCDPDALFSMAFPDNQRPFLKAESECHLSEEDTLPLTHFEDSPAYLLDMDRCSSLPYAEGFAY
Outline: as §1

[12] = molecular target: HSF1 (Homo sapiens, UniProt Q00613 1-529); settings: protein: recombinant; tags: N-terminal GST; chain copies: 3; dsDNA, one strand shown
Sequence of HSF1 (Q00613 whole entry): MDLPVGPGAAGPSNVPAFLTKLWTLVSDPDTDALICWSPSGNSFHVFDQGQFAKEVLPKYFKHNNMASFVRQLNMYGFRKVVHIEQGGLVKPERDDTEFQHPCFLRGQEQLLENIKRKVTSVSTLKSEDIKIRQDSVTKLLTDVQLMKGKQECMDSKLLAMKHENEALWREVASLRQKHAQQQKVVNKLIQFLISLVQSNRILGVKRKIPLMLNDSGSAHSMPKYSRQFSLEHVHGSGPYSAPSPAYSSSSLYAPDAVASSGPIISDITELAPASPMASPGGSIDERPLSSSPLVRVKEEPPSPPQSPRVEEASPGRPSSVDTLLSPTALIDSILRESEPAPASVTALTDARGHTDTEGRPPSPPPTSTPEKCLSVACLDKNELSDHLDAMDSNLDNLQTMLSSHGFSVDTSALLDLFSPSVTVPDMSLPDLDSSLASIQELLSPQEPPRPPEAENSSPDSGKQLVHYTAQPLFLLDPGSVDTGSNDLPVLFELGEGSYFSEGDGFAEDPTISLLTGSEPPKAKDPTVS
Outline: as §1

[13] = molecular target: T8, SPIC (Homo sapiens, UniProt Q8N5J4 1-248); settings: protein: recombinant; tags: N-terminal GST; dsDNA, one strand shown
T8 sequence: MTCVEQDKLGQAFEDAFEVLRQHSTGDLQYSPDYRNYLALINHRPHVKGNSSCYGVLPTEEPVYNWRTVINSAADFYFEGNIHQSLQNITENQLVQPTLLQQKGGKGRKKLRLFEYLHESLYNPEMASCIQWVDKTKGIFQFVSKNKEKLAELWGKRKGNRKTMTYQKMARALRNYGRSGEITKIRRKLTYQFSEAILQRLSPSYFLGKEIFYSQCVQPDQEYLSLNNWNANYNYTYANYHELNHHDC
Outline: as §1

[14] = molecular target: ELF4 (Homo sapiens, UniProt Q99607 1-663); settings: protein: recombinant; tags: N-terminal GST; dsDNA, one strand shown
Sequence of ELF4 (Q99607 whole entry): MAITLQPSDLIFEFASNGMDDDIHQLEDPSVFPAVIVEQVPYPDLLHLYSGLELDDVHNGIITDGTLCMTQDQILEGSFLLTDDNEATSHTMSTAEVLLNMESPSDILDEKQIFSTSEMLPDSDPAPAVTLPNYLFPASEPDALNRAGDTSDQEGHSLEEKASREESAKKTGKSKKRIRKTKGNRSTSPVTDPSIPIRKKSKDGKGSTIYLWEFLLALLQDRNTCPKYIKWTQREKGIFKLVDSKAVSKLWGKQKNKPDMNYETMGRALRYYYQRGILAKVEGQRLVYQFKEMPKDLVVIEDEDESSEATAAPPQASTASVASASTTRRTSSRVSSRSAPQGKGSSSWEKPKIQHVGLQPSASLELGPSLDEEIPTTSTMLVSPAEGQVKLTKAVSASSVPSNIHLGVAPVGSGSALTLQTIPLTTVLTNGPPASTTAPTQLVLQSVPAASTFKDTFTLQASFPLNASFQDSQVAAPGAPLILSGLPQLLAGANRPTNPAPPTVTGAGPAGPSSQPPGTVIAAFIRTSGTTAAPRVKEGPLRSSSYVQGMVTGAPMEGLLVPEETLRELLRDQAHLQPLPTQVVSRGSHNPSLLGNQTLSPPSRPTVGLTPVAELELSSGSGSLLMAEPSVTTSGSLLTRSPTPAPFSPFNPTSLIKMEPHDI
Outline: as §1

[15] = molecular target: T9, ELK4 (Homo sapiens, UniProt P28324-2 1-405); settings: protein: recombinant; tags: N-terminal GST; dsDNA, one strand shown
T9 sequence: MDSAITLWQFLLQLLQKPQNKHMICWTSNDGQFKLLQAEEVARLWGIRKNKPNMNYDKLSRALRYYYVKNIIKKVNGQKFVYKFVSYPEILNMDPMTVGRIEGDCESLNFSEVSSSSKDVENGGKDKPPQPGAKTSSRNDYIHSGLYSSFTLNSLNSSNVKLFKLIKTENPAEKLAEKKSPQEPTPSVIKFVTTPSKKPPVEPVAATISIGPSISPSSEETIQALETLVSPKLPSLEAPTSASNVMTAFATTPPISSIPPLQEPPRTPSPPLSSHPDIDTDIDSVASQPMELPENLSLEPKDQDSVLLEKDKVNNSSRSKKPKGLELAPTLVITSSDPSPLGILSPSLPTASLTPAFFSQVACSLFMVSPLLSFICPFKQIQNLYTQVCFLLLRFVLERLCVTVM
Outline: as §1

[16] = molecular target: T10, ETV2 (Homo sapiens, UniProt O00321 1-342); settings: protein: recombinant; tags: N-terminal GST; dsDNA, one strand shown
T10 sequence: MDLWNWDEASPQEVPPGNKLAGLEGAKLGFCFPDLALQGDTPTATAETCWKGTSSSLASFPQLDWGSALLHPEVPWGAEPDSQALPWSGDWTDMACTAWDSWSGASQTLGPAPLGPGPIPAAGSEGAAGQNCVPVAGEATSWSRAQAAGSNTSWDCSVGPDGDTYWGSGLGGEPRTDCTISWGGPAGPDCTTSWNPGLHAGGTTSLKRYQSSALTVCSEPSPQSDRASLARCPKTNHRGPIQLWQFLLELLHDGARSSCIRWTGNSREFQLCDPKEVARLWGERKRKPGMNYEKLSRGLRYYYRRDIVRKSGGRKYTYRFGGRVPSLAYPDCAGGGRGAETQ
Outline: as §1

[17] = molecular target: T11, ELF3 (Homo sapiens, UniProt P78545 1-371); settings: protein: recombinant; tags: N-terminal GST; dsDNA, one strand shown
T11 sequence: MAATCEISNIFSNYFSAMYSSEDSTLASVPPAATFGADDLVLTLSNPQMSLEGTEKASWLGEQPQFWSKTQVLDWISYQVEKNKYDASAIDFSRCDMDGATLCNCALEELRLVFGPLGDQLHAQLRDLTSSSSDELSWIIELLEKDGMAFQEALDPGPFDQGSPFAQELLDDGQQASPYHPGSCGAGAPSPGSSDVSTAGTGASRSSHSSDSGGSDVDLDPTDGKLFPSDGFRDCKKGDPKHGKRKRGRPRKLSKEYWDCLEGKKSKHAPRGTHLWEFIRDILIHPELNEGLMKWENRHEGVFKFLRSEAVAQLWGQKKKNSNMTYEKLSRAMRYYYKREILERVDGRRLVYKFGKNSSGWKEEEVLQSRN
Outline: as §1

[18] = molecular target: CRX (Homo sapiens, UniProt O43186 1-299); settings: protein: recombinant; tags: N-terminal GST; dsDNA, one strand shown
Sequence of CRX (O43186 whole entry): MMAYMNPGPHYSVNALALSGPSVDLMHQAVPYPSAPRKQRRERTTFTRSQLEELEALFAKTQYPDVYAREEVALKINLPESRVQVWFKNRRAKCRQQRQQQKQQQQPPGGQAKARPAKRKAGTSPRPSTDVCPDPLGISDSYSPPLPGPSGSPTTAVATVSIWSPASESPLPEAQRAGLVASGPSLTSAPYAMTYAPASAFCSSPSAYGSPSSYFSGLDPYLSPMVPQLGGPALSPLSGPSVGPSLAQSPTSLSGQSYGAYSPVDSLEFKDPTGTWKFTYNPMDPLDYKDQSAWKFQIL
Outline: as §1

[19] = molecular target: ETV1 (Homo sapiens, UniProt P50549 1-477); settings: protein: recombinant; tags: N-terminal GST; dsDNA, one strand shown
Sequence of ETV1 (P50549 whole entry): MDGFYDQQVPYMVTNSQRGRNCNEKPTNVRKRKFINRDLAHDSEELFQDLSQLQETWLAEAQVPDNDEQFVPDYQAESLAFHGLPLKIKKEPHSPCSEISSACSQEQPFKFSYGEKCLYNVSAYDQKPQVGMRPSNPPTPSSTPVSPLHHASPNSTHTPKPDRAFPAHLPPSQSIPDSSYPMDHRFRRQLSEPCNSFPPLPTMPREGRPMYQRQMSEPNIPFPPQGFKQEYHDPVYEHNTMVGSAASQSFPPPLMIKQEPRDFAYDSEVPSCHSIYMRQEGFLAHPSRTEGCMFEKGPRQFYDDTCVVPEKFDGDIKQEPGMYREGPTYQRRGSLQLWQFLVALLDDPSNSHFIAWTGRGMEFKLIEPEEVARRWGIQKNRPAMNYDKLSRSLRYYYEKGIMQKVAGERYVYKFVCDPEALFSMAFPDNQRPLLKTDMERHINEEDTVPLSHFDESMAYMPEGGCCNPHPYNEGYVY
Outline: as §1

With AATACA the binding signal [1] was 1.28 fold enrichment (6-mer frequency, TF over GST control), the binding signal [2] was 1.3 fold enrichment (6-mer frequency, TF over GST control) and the binding signal [3] was 1.38 fold enrichment (6-mer frequency, TF over GST control). For the same sequence, the binding signal [4] was 1.33 fold enrichment (6-mer frequency, TF over GST control), the binding signal [5] was 1.35 fold enrichment (6-mer frequency, TF over GST control) and the binding signal [6] was 1.3 fold enrichment (6-mer frequency, TF over GST control). The binding signal [7] was 1.28 fold enrichment (6-mer frequency, TF over GST control), the binding signal [8] was 1.31 fold enrichment (6-mer frequency, TF over GST control) and the binding signal [9] was 1.27 fold enrichment (6-mer frequency, TF over GST control). For the same sequence, the binding signal [10] was 1.38 fold enrichment (6-mer frequency, TF over GST control), the binding signal [11] was 1.33 fold enrichment (6-mer frequency, TF over GST control) and the binding signal [12] was 1.25 fold enrichment (6-mer frequency, TF over GST control). For the same sequence, the binding signal [13] was 1.21 fold enrichment (6-mer frequency, TF over GST control), the binding signal [14] was 1.3 fold enrichment (6-mer frequency, TF over GST control) and the binding signal [15] was 1.29 fold enrichment (6-mer frequency, TF over GST control). The binding signal [16] was 1.45 fold enrichment (6-mer frequency, TF over GST control), the binding signal [17] was 1.18 fold enrichment (6-mer frequency, TF over GST control) and the binding signal [18] was 1.33 fold enrichment (6-mer frequency, TF over GST control). The binding signal [19] was 1.31 fold enrichment (6-mer frequency, TF over GST control).
